Bioassay records deposited in PubChem by National Center for Advancing Translational Sciences (NCATS).
Compounds with a hit are over-represented: about 1% of the library has one in this group of screens.
gsp agonist = gsp mutant agonism; gsp mutant cells, cAMP HTRF, 30 min; Potency, µM (doses to about 76.9 µM), inactives show at the highest dose activation (cAMP increase), most hits filed as activators; 0.13% of 340,000 active; AID 624287; active = well fitted activation curve with a large enough effect; inconclusive = small, poorly fitted or top-dose-only effect, or another doubt; inactive = no such curve, though single readings can be large or run the other way; cell line not stated here;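 also: phosphodiesterase inhibitor Ro 20-1724 added with compounds to block cAMP breakdown; potency is read from the fitted curve at half-maximal effect; nearly all actives have a fitted effect of over 60% in size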
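Cells stably selected in G418 were plated at 2000/well, grown 16-24 hr, then given compounds in DMSO with the PDE inhibitor […] (300 uM solution added) for 30 min at 37C; cAMP was read by HTRF.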
RXFP1 antagonist = blocks the human relaxin receptor RXFP1 | HEK293-RXFP1, relaxin-stimulated cAMP HTRF, 30 min; active compounds read low | activity change, negative = inhibition, % at 57.5 µM | 0.59% of 350,000 active | AID 1259400;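 active = activity change of -60% or lower, but not beyond a set lower limit; inconclusive = change between -60% and -40%, or beyond the set limit; inactive = change above -40%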; also: % is scaled to controls: 0 for no effect and ±100 for the full control effect
RXFP1 agonist = activates the human relaxin receptor RXFP1. HEK293T-RXFP1 cAMP TR-FRET, 30 min; response scale: percent of porcine relaxin response, buffer zero. Potency, µM (doses to about 57.5 µM), for inactives: at the top dose activation, most hits filed as activators. 0.3% of 370,000 active; active = well fitted activation curve with a large enough effect; inconclusive = small, poorly fitted or top-dose-only effect; also: potency is read from the fitted curve at half-maximal effect; % is scaled to controls: 0 for no effect and ±100 for the full control effect; nearly all actives have a fitted effect of over 60% in size
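cAMP rise read by TR-FRET after 30 min, 37C compound exposure (up to 58 uM) in RXFP1-transfected HEK293 cells with Ro 20174 present. EC50 from Hill-equation fits, with 29 nM porcine relaxin as 100% and buffer as basal.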
gsp antagonist = gsp mutant antagonism; Potency, µM (highest dose often 76.9 µM), for the others: top-dose activity change, negative = inhibition, usual class: inhibitors; gsp-mutant cells, cAMP HTRF, 30 min; 0.4% of 340,000 active; AID 624288; calls by dose curve; cell line not stated here;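 also: intracellular cAMP measured with PDE inhibitor Ro 20-1724 present during compound exposure; potency is read from the fitted curve at half-maximal effect; % is scaled to controls: 0 for no effect and ±100 for the full control effect; nearly all actives have a fitted effect of over 65% in size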
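HTRF cAMP read-out (cAMP-d2 plus anti-cAMP antibody-K in lysis buffer, 30 min RT). Before lysis, cells are exposed to compounds with […] for 30 min at 37C in DPBS containing Ca/Mg, BSA and Tween 20.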
TSHR antagonist = antagonists of human thyroid stimulating hormone receptor. TSHR-expressing cells, TSH-stimulated cAMP HTRF, 2 h; active compounds read low. P16473. activity change, negative = inhibition, % at 11.5 µM. 0.2% of 330,000 active;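 active = activity change below a set negative limit, meaning inhibition stronger than a set level, cut at about -70% in these data; inconclusive = activity change between two set negative limits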; also: % is scaled to controls: 0 for no effect and ±100 for the full control effect
Target sequence (P16473 whole entry, looked up): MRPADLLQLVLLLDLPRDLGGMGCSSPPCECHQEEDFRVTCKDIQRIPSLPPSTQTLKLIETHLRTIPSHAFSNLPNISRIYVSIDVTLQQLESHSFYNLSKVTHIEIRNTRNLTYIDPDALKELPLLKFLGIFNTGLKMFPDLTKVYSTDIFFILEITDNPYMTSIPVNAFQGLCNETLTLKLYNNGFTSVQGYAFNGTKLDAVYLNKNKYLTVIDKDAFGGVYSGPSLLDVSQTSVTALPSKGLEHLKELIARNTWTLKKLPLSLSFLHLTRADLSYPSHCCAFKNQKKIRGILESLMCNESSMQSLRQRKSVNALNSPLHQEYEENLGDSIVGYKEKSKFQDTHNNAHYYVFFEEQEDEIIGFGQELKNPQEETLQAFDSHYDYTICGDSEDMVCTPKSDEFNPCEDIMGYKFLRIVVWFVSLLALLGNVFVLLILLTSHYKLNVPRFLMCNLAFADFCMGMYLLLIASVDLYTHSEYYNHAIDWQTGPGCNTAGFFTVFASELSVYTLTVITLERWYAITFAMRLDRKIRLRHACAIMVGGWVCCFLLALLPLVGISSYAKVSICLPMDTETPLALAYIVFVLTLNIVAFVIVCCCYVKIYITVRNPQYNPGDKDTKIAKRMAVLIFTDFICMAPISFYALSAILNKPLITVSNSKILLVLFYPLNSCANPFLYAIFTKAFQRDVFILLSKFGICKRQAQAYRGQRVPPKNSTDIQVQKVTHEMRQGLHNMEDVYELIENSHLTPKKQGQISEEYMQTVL
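Competitive HTRF cAMP read-out (cryptate anti-cAMP antibody, cAMP-d2; 30 min, room temperature) in freshly harvested TSHR cells. Compounds added before TSH at EC80 (4nM final), followed by 2 hours' incubation at 37 deg C.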
* = called active by the depositor; [ ] = remark or other dose.

How did CC(C)(C=O)C1=CC(=O)c2ccccc2C1=O do in these assays?
gsp agonist: -12.8%; RXFP1 agonist: 0.2%; gsp antagonist: inconclusive; TSHR antagonist: -86.5*

Results for Cc1cc(O)c(C)c(C)c1O ?
RXFP1 antagonist: 26.1

What do the screens show for `COc1ccc(OC)c(NC(=O)CSc2nc3[nH]c(=O)[nH]c(=O)c3s2)c1`?
gsp agonist: -4.1%[15.4 µM]; RXFP1 antagonist: -6.9; gsp antagonist: 4.3%

How did CC(=O)c1c(C)n(-c2cccc(C)c2)c2ccc(OC(=O)COc3ccccc3)cc12 do in these assays?
RXFP1 agonist: 0.5%

Results for O=C1NC(Cc2c[nH]c3ccccc23)C(=O)N1Cc1ccccc1 (stereo not drawn) ?
gsp agonist: inconclusive; RXFP1 antagonist: -3.1; RXFP1 agonist: 1.2%; gsp antagonist: 0.7%; TSHR antagonist: -10.2

How did O=C(COc1ccccc1F)Nc1cc(S(=O)(=O)Nc2cccc(Cl)c2)ccc1O do in these assays?
gsp agonist: 30.0%; RXFP1 antagonist: 4.3; RXFP1 agonist: -2.8%; gsp antagonist: 35.5µM*; TSHR antagonist: -35.2

How did Cc1nc2sccn2c(=O)c1CCN1CCC(=C(c2ccc(F)cc2)c2ccc(F)cc2)CC1 do in these assays?
RXFP1 antagonist: -66.8*; RXFP1 agonist: 3.8%; gsp antagonist: inconclusive; TSHR antagonist: -18.7

How did COc1ccc(-c2csc(/C(C#N)=C\c3ccc(O)c([N+](=O)[O-])c3)n2)cc1OC do in these assays?
gsp agonist: -11.2%[15.4 µM]; RXFP1 antagonist: 4.5; RXFP1 agonist: 0.2%; gsp antagonist: -28.7%; TSHR antagonist: -72.0*

Results for O=C(NNc1nc(=O)c2cccnc2s1)c1ccccc1O ?
gsp agonist: 46.7%[15.4 µM]; RXFP1 antagonist: 12.6; RXFP1 agonist: 15.8µM*; gsp antagonist: 20.8%; TSHR antagonist: 3.4

What do the screens show for `Cc1cc(C)c(S(=O)(=O)N2CCCOC2CNC(=O)C(=O)NCc2ccccn2)c(C)c1` (stereo not drawn)?
gsp agonist: 24.4%[15.4 µM]; RXFP1 antagonist: -11.5; RXFP1 agonist: 1.4%; gsp antagonist: 11.2µM*; TSHR antagonist: -6.7

Results for CCCCN1C(=O)C2C(c3ccc(OC)cc3O)NC(CC(C)C)(C(=O)O)C2C1=O (stereo not drawn) ?
gsp agonist: -8.1%; RXFP1 agonist: -0.4%; gsp antagonist: 8.91µM*; TSHR antagonist: 0.0

What do the screens show for `O=C(NC(NC(=S)Nc1c(Cl)cccc1Cl)C(Cl)(Cl)Cl)c1cccc([N+](=O)[O-])c1` (stereo not drawn)?
gsp agonist: -12.0%; RXFP1 antagonist: -37.5; RXFP1 agonist: -1.7%; gsp antagonist: 35.5µM*; TSHR antagonist: -25.0

Results for O=C(COC(=O)c1c2c(nc3ccccc13)/C(=C\c1ccco1)CC2)NC1CCCC1 ?
gsp agonist: inconclusive; RXFP1 antagonist: -27.3; gsp antagonist: -17.4%

How did COC(=O)c1ccccc1NC(=O)c1ccc(-c2nc(COc3ccccc3)c(C)o2)cc1 do in these assays?
RXFP1 antagonist: 10.8; RXFP1 agonist: 0.6%

How did COc1ccc(S(=O)(=O)n2nc(C)c(S(=O)(=O)N3CCCCCC3)c2C)cc1C do in these assays?
RXFP1 agonist: 1.2%

How did CC1(C)COCN1S(=O)(=O)c1ccc(C(=O)Nc2nnc(-c3ccc(Cl)s3)o2)cc1 do in these assays?
gsp agonist: -1.2%; RXFP1 antagonist: -12.5; RXFP1 agonist: -0.2%; gsp antagonist: 31.6µM*; TSHR antagonist: -14.3

How did CC1CCC(C(C)C)C(OC(=O)Cn2c(-c3ccc(Cl)cc3)[n+](C)c3ccccc32)C1 (stereo not drawn) do in these assays?
gsp agonist: 39.2%; RXFP1 antagonist: inconclusive; RXFP1 agonist: 0.0%; gsp antagonist: 5.3%; TSHR antagonist: -6.6

How did Cc1noc(C)c1C(=O)OCC(=O)c1c(N)n(CC(C)C)c(=O)n(C)c1=O do in these assays?
gsp agonist: 31.6µM*; RXFP1 antagonist: 0.4; RXFP1 agonist: 23.1%; gsp antagonist: 19.6%; TSHR antagonist: 13.4

What do the screens show for `Cc1cc(=O)n(Cc2ccccc2Cl)c2c1c(C)nn2-c1ccccc1`?
RXFP1 antagonist: -14.2; RXFP1 agonist: -1.3%

Results for COc1ccccc1N1CCN(C(=O)c2cc3c(C)nc4ccccc4c3o2)CC1 ?
gsp agonist: 7.5%; RXFP1 antagonist: -62.3*; RXFP1 agonist: 1.1%; gsp antagonist: -27.4%; TSHR antagonist: -12.8

How did COc1cccc(C(=O)Nc2ccccc2N2CCN(C(=O)c3ccccc3)CC2)c1 do in these assays?
gsp agonist: 5.5%; RXFP1 antagonist: -7.9; gsp antagonist: 25.1µM*; TSHR antagonist: -5.1

Results for COc1ccc(/C=N/Nc2cc(C)nc3ccccc23)cc1 ?
gsp agonist: -30.5%; RXFP1 antagonist: -70.6*; RXFP1 agonist: 0.3%; gsp antagonist: 8.8%; TSHR antagonist: 3.3

How did CCc1cc2cc(C(=O)Nc3ccc(F)cc3)sc2s1 do in these assays?
gsp agonist: inconclusive; RXFP1 antagonist: 9.8; RXFP1 agonist: inconclusive; gsp antagonist: 30.8%; TSHR antagonist: -1.7

What do the screens show for `Cn1c(O)c(/C=N/NC(=O)c2cc3ccccc3cc2O)c2ccccc21`?
gsp agonist: -7.8%[15.4 µM]; RXFP1 antagonist: inconclusive; RXFP1 agonist: 5.4%; gsp antagonist: 35.5µM*; TSHR antagonist: -37.0

How did O=C(O)CCNc1cc(N2CCN(C(=O)c3ccco3)CC2)c2noc3c2c1C(=O)c1ccccc1-3 do in these assays?
gsp agonist: 11.3%[15.4 µM]; RXFP1 antagonist: -74.7*; RXFP1 agonist: 1.9%; gsp antagonist: inconclusive; TSHR antagonist: -37.6

How did Cn1nc(C(F)(F)F)c2cc(C(=O)Nc3ccc(F)cc3)sc21 do in these assays?
gsp agonist: 2.2%[15.4 µM]; RXFP1 antagonist: -7.2; RXFP1 agonist: 0.4%; gsp antagonist: -15.5%; TSHR antagonist: -0.4

How did O=C(Nc1ccc(Cl)cc1)c1ccc(-n2cnnc2)cc1 do in these assays?
RXFP1 antagonist: -17.7; RXFP1 agonist: 1.0%

What do the screens show for `CN1C(=O)c2ccccc2Sc2ccc(NC(=O)N3CCN(c4cccc(Cl)c4)CC3)cc21`?
RXFP1 antagonist: -16.3; RXFP1 agonist: -5.0%

How did Cc1ccc(-n2c(C)cc(/C=C(\C#N)C(=O)Nc3ccc(C)c(C)c3)c2C)cc1 do in these assays?
RXFP1 agonist: -4.8%

What do the screens show for `CCCCOc1ccc(/C=N/Nc2cc(N3CCOCC3)nc(C)n2)cc1`?
gsp agonist: -36.1%; RXFP1 antagonist: 5.1; RXFP1 agonist: 1.3%; gsp antagonist: -2.7%; TSHR antagonist: -117.9*
